Source: PubChem BioAssay
Several values for one entry are separate records, joined by “and”; a condition that tells them apart may be missing. Equal entries are not always repeated.

Test: CRL1545 cell growth, single agent and combined, cisplatin and BGB IC20 combos (AID 1671464);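 also: cells exposed to compound for 96 hours before readout; 0% = vehicle DMSO and 100% = high DMSO killing control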
Conditions: CRL1545 osteosarcoma cells, single agent, at 0.05 µM, stronger effect = higher value

Compared with `Cc1ccc2nc(NCCN)c3ncc(C)n3c2c1`, `CN(C)CCN1C(=O)c2cccc3cc(N)cc(c23)C1=O` is higher in inhibition: -17.3% for the first, -14.5% for the second.

In the case of `O=C(O)[C@H](Cc1c[nH]c2ccccc12)N1C(=O)c2ccccc2C1=O`, the inhibition is reported as -29.1%.

For `C[C@]1(c2nc3c(C(N)=O)cccc3[nH]2)CCCN1`, the inhibition was -19.2% and -14.5%.

Same assay, conditions: CRL1545 osteosarcoma cells, single agent, at 5 µM, stronger effect = higher value

Going from `Cc1ccc2nc(NCCN)c3ncc(C)n3c2c1` to `CN(C)CCN1C(=O)c2cccc3cc(N)cc(c23)C1=O`, the inhibition falls from 99.7% to 59.5%.

`O=C(O)[C@H](Cc1c[nH]c2ccccc12)N1C(=O)c2ccccc2C1=O` gave an inhibition of -40.2%.

In the case of `C[C@]1(c2nc3c(C(N)=O)cccc3[nH]2)CCCN1`, the inhibition is reported as -45.7% and -33.6%.
